Bioassay records as filed in PubChem BioAssay.
In the library only some 0.5% were active in any assay of this set; here they are far more common.
EPAC1 antagonist: blocks human EPAC1 exchange factor | O95398 | EPAC1 GEF assay, Rap1b-BODIPY-GDP exchange fluorescence | Potency, µM (top dose mostly 115 µM), actives largely listed as inhibitors | actives 0.14% (n = 360,000) | AID 720709; also: nearly all actives have a fitted effect of over 50% in size
PTHR1 ag: activates the human parathyroid hormone receptor PTHR1; Q03431; HEK293 GP2 PTHR1 cells, GloSensor cAMP luminescence, 1 h; Potency, µM (series often up to 115 µM), most hits filed as activators; actives 0.075% (n = 410,000); AID 743266; also: nearly all actives have a fitted effect of over 55% in size
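HEK-293-derived GP2 cells expressing PTHR1 and a GloSensor cAMP reporter, 3,000/well, plated overnight, given luciferin plus IBMX (each 0.5 mM as added) for 1 h at 37 °C, then compound for 1 h at 37 °C. Luminescence was read after 15 min at room temperature.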
EPAC2 antagonist: blocks human EPAC2 exchange factor | Q8WZA2 | EPAC2 GEF exchange of Rap1B-BODIPY-GDP, fluorescence | Potency, µM (series often up to 114 µM), usual class: inhibitors | actives 0.18% (n = 360,000); also: nearly all actives have a fitted effect of over 45% in size
Target sequence (Q8WZA2 whole entry, looked up): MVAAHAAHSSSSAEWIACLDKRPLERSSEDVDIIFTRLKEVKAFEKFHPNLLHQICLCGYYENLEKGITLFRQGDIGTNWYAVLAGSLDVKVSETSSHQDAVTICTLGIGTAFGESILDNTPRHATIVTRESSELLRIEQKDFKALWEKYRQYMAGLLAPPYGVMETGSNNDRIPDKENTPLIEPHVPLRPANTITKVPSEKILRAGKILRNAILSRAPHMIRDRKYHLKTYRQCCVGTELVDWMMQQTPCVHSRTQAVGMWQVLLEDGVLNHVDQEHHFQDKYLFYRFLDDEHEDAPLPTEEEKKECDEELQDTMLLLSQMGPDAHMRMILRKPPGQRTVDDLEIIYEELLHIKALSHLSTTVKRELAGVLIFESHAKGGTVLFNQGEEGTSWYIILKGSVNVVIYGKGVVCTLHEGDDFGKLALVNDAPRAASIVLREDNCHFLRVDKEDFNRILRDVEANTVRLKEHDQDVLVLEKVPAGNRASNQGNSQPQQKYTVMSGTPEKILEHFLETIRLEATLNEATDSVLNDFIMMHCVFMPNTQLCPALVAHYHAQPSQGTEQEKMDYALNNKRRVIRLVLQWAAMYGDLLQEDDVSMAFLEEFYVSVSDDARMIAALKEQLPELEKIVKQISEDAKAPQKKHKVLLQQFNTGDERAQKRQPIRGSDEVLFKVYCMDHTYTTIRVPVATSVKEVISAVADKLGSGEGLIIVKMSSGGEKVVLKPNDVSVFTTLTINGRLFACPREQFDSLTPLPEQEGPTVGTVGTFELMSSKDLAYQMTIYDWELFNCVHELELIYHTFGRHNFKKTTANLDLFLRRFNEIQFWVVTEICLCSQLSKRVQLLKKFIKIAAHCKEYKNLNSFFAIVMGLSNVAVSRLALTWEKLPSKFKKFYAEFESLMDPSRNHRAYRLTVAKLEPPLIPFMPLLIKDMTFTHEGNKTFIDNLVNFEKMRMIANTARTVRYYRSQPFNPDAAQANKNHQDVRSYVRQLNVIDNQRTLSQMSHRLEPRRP
EPAC2 agonist: EPAC2 (human) agonism. Q8WZA2. EPAC2 activation, biochemical qHTS; response scale: 100% = 6.5 mM cAMP response. Potency, µM (titrated, usually from 154 µM), actives largely listed as activators. actives 0.079% (n = 360,000). AID 720711; also: nearly all actives have a fitted effect of over 50% in size
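Fluorescence exchange assay: 100 nM EPAC2 with 250 nM RAP1B-BODIPY-GDP and 50 uM GDP; compounds tested as a concentration-titration series (qHTS). Loss of Rap1-bound BODIPY-GDP fluorescence read at 480/540 nm; data normalized to 6.5 mM cAMP.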
TSHR antag: antagonists of human thyroid stimulating hormone receptor; TSHR-expressing cells, TSH-stimulated cAMP HTRF, 2 h; active compounds read low; activity change, negative = inhibition, % at 11.5 µM; actives 0.2% (n = 330,000);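 active = activity change below a set negative limit, meaning inhibition stronger than a set level, cut at about -70% in these data; inconclusive = activity change between two set negative limits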
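TSHR-expressing cells were treated with compounds, then stimulated with TSH at EC80 (4nM final) for 2 hours at 37 deg C. Cellular cAMP was measured by HTRF competition between lysate cAMP and cAMP-d2 for a cryptate-labelled anti-cAMP antibody.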
EPAC1 ag: EPAC1 (human) agonism; AID 720707; O95398; actives 0.073% (n = 360,000); Potency, µM (doses to about 154 µM), hits mostly activators; EPAC1 agonist qHTS, biochemical assay; response scale: 100% = response to 6.5 mM cAMP; also: nearly all actives have a fitted effect of over 60% in size
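Compounds were pinned as a concentration titration into mixtures of EPAC1 (100 nM), BODIPY-GDP-loaded Rap1B (250 nM) and GDP (50 uM). After 5 min at room temperature, fluorescence was followed for 30 min; activity was scaled to 6.5 mM cAMP.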
Numbers stand for hits; 0 = inactive; ? = inconclusive; - = no result given. Unless noted, calls follow the shape of the dose curve; as a rule, active = well fitted curve in the direction sought with a large enough effect; inconclusive = small, poorly fitted or top-dose-only effect, or another doubt; inactive = no such curve, though single readings can be large; an effect the other way counts as inactive or inconclusive.

SMILES	EPAC1 antagonist	PTHR1 ag	EPAC2 antagonist	EPAC2 agonist	TSHR antag	EPAC1 ag
COc1cc(Cl)cc(C(c2c(C(=O)O)[nH]c3ccccc23)c2c(C(=O)O)[nH]c3ccccc23)c1O	0	0	0	0	0	0
Cc1cc(C)c(Nc2cc(S(=O)(=O)O)c(N)c3c2C(=O)c2ccccc2C3=O)c(C)c1	50µM	0	?	0	0	0
Cc1ccc(/C=N/c2sc3c(c2C#N)CCCCC3)o1	0	0	0	0	0	0
O=c1c(O)c(-c2cc(O)c(O)c(O)c2)oc2cc(O)cc(O)c12	15.8µM	0	8.91µM	0	0	0
O=C1c2cccc3c(O)ccc(c23)C(=O)N1Cc1ccco1	0	0	0	100µM	0	56.2µM
COc1ccc(-c2cc(-c3nc4ccccn4c3NCc3ccccc3)ccc2OC)cc1	0	0	0	0	-96.7	0
COCCCNC(=O)C(C#N)c1nc2ccccc2nc1N1CCN(Cc2ccccc2)CC1 (stereo not drawn)	0	0	79.4µM	0	0	0
CCc1nnc(NS(=O)(=O)c2ccc(N/C=C\C(=O)c3ccc4ccccc4c3)cc2)s1	50µM	0	0	0	0	0
Cc1ccc(NC(=O)Cn2cnc3sc(C)c(S(=O)(=O)N4CCN(c5ncccn5)CC4)c3c2=O)cc1F	-	0	-	-	-	-
Cc1c(Nc2cc(Cl)c3nonc3c2[N+](=O)[O-])c(=O)n(-c2ccccc2)n1C	0	0	0	0	-85.4	0
O=[N+]([O-])c1cccc(N=Nc2ccc(O)cc2O)c1	0	0	0	0	-	0
COc1ccc(CCNC(=O)CCS(=O)(=O)c2ccc3c(c2)oc(=O)n3C)cc1OC	0	0	0	0	0	0
COc1ccc(NC(=O)c2nc(S(=O)(=O)Cc3cccc(C)c3)ncc2Cl)c(OC)c1	0	0	0	0	-80.4	0
c1ccc(C(NCc2cccnc2)(c2ccccc2)c2ccccc2)cc1	-	-	-	-	0	-
Cc1nn(CC(=O)N2CCN(c3ccccc3)CC2)c(=O)c2cc3sccc3n12	-	0	-	-	-	-
O=C(O)CSc1cc(NS(=O)(=O)c2ccc(Br)cc2)c2ccccc2c1O	56.2µM	0	?	0	0	0
O=C(O)c1ccc(N/N=C/c2ccc(-c3ccccc3Cl)o2)cc1	0	0	40µM	0	0	0
O=C(CSc1nc2ccccc2c(=O)n1CC1CCCO1)Nc1ccccc1Cl (stereo not drawn)	0	0	0	0	0	0
O=C(O)CCC(=O)N1CCN(S(=O)(=O)c2ccc3ccccc3c2)CC1	0	0	0	0	0	0
O=C(N/N=C/c1cccnc1)c1ccccc1OCc1ccc(Cl)cc1	-	-	-	-	0	-
Cc1ccc(CNC(=O)CSc2nnc3c(n2)[nH]c2ccccc23)cc1	0	0	0	0	-82	0
CC(/C=C1\SC(=S)N(NS(=O)(=O)c2ccccc2)C1=O)=C\c1ccccc1	40µM	0	50µM	0	0	0
O=C1C(=C(I)I)c2ccccc2-c2ccccc21	25µM	0	?	?	-	0
Cc1cc(NS(=O)(=O)c2ccc(NC(=O)COc3c(C)cc(Br)cc3C)cc2)no1	0	0	17.8µM	0	0	0
O=C(O)c1cccc(Nc2ccc3nonc3c2[N+](=O)[O-])c1	0	0	0	0	0	0
SMILES	EPAC1 antagonist	PTHR1 ag	EPAC2 antagonist	EPAC2 agonist	TSHR antag	EPAC1 ag
O=C(COc1ccc2ccccc2c1)Nc1cccc(C(=O)Nc2ccccc2C(=O)O)c1	44.7µM	0	0	0	0	0
COc1cc(/C=C/C(=O)c2ccc3c(c2)OCCO3)cc(Br)c1OCC(=O)N(C)C	79µM	0	0	0	0	0
CCn1c(CN2CCOCC2)nnc1SCC(=O)Nc1cccc(C)c1	0	0	0	0	0	0
COc1ccc(CNC(=O)[C@@H](NC(=O)C2CCN(S(=O)(=O)c3ccc(C)cc3)CC2)C(C)C)cc1OC	0	0	0	0	0	0
Cc1cccc(-c2noc(CN(C)C(=O)c3ccoc3C)n2)c1	0	0	0	0	0	0
COc1ccc(-c2nn(CC(=O)NCc3ccccc3)c3c2cnc2ccc(F)cc23)cc1	-	0	-	-	-	-
O=C1C=CC(=O)c2c(O)c(N3CCN(CCO)CC3)c(Cl)c(O)c21	14.1µM	0	?	0	-	0
CCc1nnc(NS(=O)(=O)c2ccc(NC(=S)NC(=O)c3ccc(Br)cc3)cc2)s1	56µM	0	0	0	0	0
COc1ccc(OCC(=O)Nc2ccc(C(=O)Nc3ccccc3C(=O)O)cc2)cc1	0	0	0	0	0	0
CCCSc1nsc(NC(=O)Nc2ccc(F)cc2F)n1	0	0	0	0	-118.5	0
CCOc1ccc(S(=O)(=O)N(CC(=O)NCCSCc2ccccc2)c2ccccc2)cc1	-	0	-	-	-	-
CCOC1=CC2=C(C(=O)C(Cl)=CC2=O)[C@@H]2CN(S(=O)(=O)c3ccc(C)cc3)[C@@H](c3ccccc3)[C@H]12	56µM	0	0	0	-	0
CCCNC(=O)c1ccc2c(=O)c(O)c(-c3ccsc3)[nH]c2c1	0	0	0	89.1µM	0	0
Cc1c(Nc2cc(N3CCOCC3)c3nonc3c2[N+](=O)[O-])c(=O)n(-c2ccccc2)n1C	-	-	-	-	0	-
CN(CC(=O)Nc1ccccc1C(F)(F)F)C(=O)c1ccccc1Sc1ccccc1C#N	0	0	0	0	0	0
Cc1cccn2c(=O)c3cc(C#N)c(=NC(=O)c4ccco4)n(Cc4ccco4)c3nc12	0	0	0	0	0	0
COc1ccc(CN2C(=O)C(CC(=O)NCC3CCCCC3)CC(C(=O)N3CCOCC3)=C2C)cc1 (stereo not drawn)	0	0	0	0	-	0
CC1(C)OC(=O)NC1c1ccccc1 (stereo not drawn)	0	0	0	0	-	0
CCc1nnc(NS(=O)(=O)c2ccc(NC(=S)NC(=O)c3ccccc3)cc2)s1	0	0	0	0	0	0
Cn1cc([C@]2(O)C(=O)Nc3ccc(OC(F)(F)F)cc32)c2ccccc21	0	0	22.4µM	0	-	0
CCSc1nsc(NC(=O)Nc2cccc(F)c2)n1	0	0	0	0	?	0
CCc1cccc(CC)c1N1C(=O)C2=C(SCCCS2)C1=O	0	0	0	112µM	-	100µM
COc1ccc(Cl)cc1NC(=O)C1CCN(C(=O)C2CC(=O)N(c3ccc(C)cc3)C2)CC1 (stereo not drawn)	0	0	0	0	-113.4	0
OCCOCCN1CCN(C2=Nc3ccccc3Sc3ccccc32)CC1	0	0	0	0	0	0
CC(C)(C)c1ccc(-n2nc(C#N)c(Cl)cc2=O)cc1	?	0	0	0	-80	0
